Test results reported in PubChem BioAssay (EPA / NIEHS).
Active and inactive are the calls of the source. Rule for the calls: active = hit-call score of the fitted dose curve at least 0.9, where 1 is the maximum; inactive = score below 0.9.

What follows are compounds tested against Nuclear respiratory factor 1 (Homo sapiens) (UniProt Q16656) (assay: ATG_NRF1_CIS: Attagene CIS-FACTORIAL HepG2 Assay for human Nuclear Respiratory Factor 1 (NRF1) Orphan Gene (AID 2282987)). Settings: HepG2 NRF1 cis-element reporter, Attagene multiplex; actives raise or lower the signal.
Sequence of Nuclear respiratory factor 1 (Homo sapiens) (Q16656 whole entry, looked up): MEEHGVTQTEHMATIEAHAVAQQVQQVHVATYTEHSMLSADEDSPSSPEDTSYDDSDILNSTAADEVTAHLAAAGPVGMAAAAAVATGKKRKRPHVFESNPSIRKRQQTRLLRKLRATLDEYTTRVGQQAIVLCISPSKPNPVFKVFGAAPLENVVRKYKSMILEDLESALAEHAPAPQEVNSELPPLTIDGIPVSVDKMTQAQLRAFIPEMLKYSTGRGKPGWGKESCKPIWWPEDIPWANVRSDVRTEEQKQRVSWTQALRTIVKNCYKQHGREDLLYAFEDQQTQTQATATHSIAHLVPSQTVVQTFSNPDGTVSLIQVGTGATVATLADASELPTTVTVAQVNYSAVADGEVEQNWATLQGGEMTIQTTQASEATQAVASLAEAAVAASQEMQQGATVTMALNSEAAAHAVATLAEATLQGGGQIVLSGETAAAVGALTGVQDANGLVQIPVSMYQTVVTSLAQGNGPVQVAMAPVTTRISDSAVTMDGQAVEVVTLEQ
In short: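 HepG2 cells transiently transfected with multiple reporter transcription units under cis-regulatory promoter control, so endogenous transcription-factor activity is read. After 24 h compound exposure, reporter mRNA quantified by RT-PCR, fluorescent labelling, HpaI digestion and capillary electrophoresis; bidirectional fitting versus DMSO.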
`CN1CN(C)CN(C)C1` was tested, and the outcome was “inactive”. `Cc1ccc2c(c1)OCC(=O)CO2` was tested, and the outcome was “inactive”. For `C=CC(=O)OCC(F)(F)C(F)(F)C(F)(F)C(F)(F)C(F)(F)C(F)(F)C(F)(F)C(F)F`, the outcome was “inactive”. In the case of `C[Si](Cl)(Cl)CCC(F)(F)C(F)(F)C(F)(F)C(F)(F)C(F)(F)C(F)(F)F`, the outcome is reported as “inactive”. In the case of `CSc1ccc(O)cc1C`, the outcome is reported as “inactive”. For `CCC(=O)OC(C)c1ccccc1` (configuration not stated), the outcome was “inactive”. For `CCCCCCCCCCCCCCCCC`, the outcome was “inactive”. `FC(F)(F)C(F)(F)C(F)(F)CC1CO1` (configuration not stated) was tested, and the outcome was “inactive”. For `CCCCCCCC/C=C\CCCCCCCC(=O)OCC(O)CO` (configuration not stated), the outcome was “inactive”. `C=C(C)CCCC` was tested, and the outcome was “inactive”. For `OCCCC(F)(F)C(F)(F)C(F)(F)C(F)(F)C(F)(F)C(F)(F)C(F)(F)C(F)(F)F`, the outcome was “inactive”. With `CNS(=O)(=O)C(F)(F)C(F)(F)C(F)(F)C(F)(F)C(F)(F)C(F)(F)C(F)(F)C(F)(F)F` the outcome was “inactive”. `CCOC(C=C(C)CCC=C(C)C)OCC` was tested, and the outcome was “inactive”. `CCCCCCCC/C=C\CCCCCCCC(=O)N(C)CC(=O)O` was tested, and the outcome was “inactive”. In the case of `O=C1c2ccccc2C(=O)c2c(Cl)cccc21`, the outcome is reported as “inactive”. In the case of `O=C(O)CCC(F)(F)C(F)(F)C(F)(F)F`, the outcome is reported as “inactive”. In the case of `CC(C)CC=C(C=O)c1ccccc1`, the outcome is reported as “inactive”. In the case of `O=C(Cl)C(F)(F)C(F)(F)C(F)(F)C(F)(F)C(F)(F)C(F)(F)F`, the outcome is reported as “inactive”. With `OCC(O)CC(F)(F)C(F)(F)C(F)(F)C(F)(F)C(F)(F)C(F)(F)C(F)(F)C(F)(F)F` (configuration not stated) the outcome was “inactive”. For `CCOC(=O)CCC(C)=O`, the outcome was “inactive”. With `CCC(C)CO` (configuration not stated) the outcome was “inactive”. With `NC(=O)C(F)(F)C(F)(F)C(F)(F)F` the outcome was “inactive”. For `OCCCCl`, the outcome was “inactive”. For `Nc1c(Br)cc([N+](=O)[O-])cc1Br`, the outcome was “inactive”. `CCCCCCCCCCCCCC[P+](CCCC)(CCCC)CCCC` was tested, and the outcome was “inactive”. `Cc1ccc([N+](=O)[O-])c(C)c1` was tested, and the outcome was “inactive”. For `Oc1ccc2c(c1)CCC2`, the outcome was “inactive”. `CCOC(=O)CC(=O)C(F)(F)C(F)(F)F` was tested, and the outcome was “inactive”. `CN(C)C(C)(C)CO` was tested, and the outcome was “inactive”. `C=CC(=O)OCC(F)(F)C(F)(F)C(F)(F)COC(=O)C=C` was tested, and the outcome was “inactive”. With `CO[Si](C)(CCC(F)(F)C(F)(F)C(F)(F)C(F)(F)C(F)(F)C(F)(F)F)OC` the outcome was “inactive”. For `O=S(=O)(OCC(F)(F)F)C(F)(F)C(F)(F)C(F)(F)C(F)(F)F`, the outcome was “inactive”. In the case of `O=C(O)C(F)(F)C(F)(F)C(F)(F)OC(F)(F)F`, the outcome is reported as “inactive”. In the case of `CCOC(=O)C1CC(=O)C(=C(O)C2CC2)C(=O)C1` (configuration not stated), the outcome is reported as “inactive”. In the case of `Cc1ccc(O)c(-n2nc3ccccc3n2)c1`, the outcome is reported as “inactive”. In the case of `CCCCOC(=O)C(C)O` (configuration not stated), the outcome is reported as “inactive”. With `CCN(CC)c1ccc(N=Nc2ccccc2)cc1` the AC50 was 35.4 µM (active).
